Experimental data taken from PubChem BioAssay (EPA / NIEHS).
The source made the active and inactive calls. How the source made its calls: active means hit-call score of the fitted dose curve at least 0.9, where 1 is the maximum; inactive means score below 0.9.

Assays:
Conditions in all cases: mRNA level, 48 h; actives raise or lower the signal
[1] = read-out: Bcl-2 (BAD) gene, BAD (gene 572); experiment: LTEA_HepaRG_BAD: Life Technologies and Expression Analysis (LTEA) Assay for Bcl-2 (BAD) gene using HepaRG (AID 2283469)
Method in brief: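 Differentiated HepaRG cells were exposed in duplicate in 0.5% DMSO for 48 h to eight-point half-log concentrations up to 100 uM. BAD mRNA was measured by Fluidigm TaqMan qRT-PCR, normalized to ACTB, GAPDH and POLR2A, and fitted bidirectionally against DMSO.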

[2] = read-out: Bcl-2 (BAX) gene, BAX (gene 581); experiment: LTEA_HepaRG_BAX: Life Technologies and Expression Analysis (LTEA) Assay for Bcl-2 (BAX) gene using HepaRG (AID 2283470)
Method in brief: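 HepaRG (human liver), 48 h exposure, duplicate wells. 8-pt curve, half-log from 100 uM, 0.5% DMSO. BAX transcript by TaqMan qRT-PCR; ACTB/GAPDH/POLR2A normalization; gain or loss vs DMSO baseline.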

[3] = read-out: adenosine kinase (ADK) gene, ADK (gene 132); experiment: LTEA_HepaRG_ADK: Life Technologies and Expression Analysis (LTEA) Assay for adenosine kinase (ADK) gene using HepaRG (AID 2283471)
Method in brief: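 Following 48 h exposure of HepaRG cells in 0.5% DMSO (top concentration 100 uM, duplicate wells), ADK mRNA induction or suppression was measured by qRT-PCR, normalised to ACTB/GAPDH/POLR2A, and fitted bidirectionally relative to vehicle.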

[4] = read-out: Alpha-fetoprotein (AFP) gene, AFP (gene 174); experiment: LTEA_HepaRG_AFP: Life Technologies and Expression Analysis (LTEA) Assay for Alpha-fetoprotein (AFP) gene using HepaRG (AID 2283472)
Method in brief: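 HepaRG, single lot; 48 h post-plating -> serum-free induction medium; cpd 8-pt, 100 uM top, half-log, 0.5% DMSO, duplicate, 48 h. RNA -> qRT-PCR AFP, norm ACTB/GAPDH/POLR2A. Bidirectional fit vs DMSO.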

[5] = read-out: Apolipoprotein A-V (APOA5) gene, APOA5 (gene 116519); experiment: LTEA_HepaRG_APOA5: Life Technologies and Expression Analysis (LTEA) Assay for Apolipoprotein A-V (APOA5) gene using HepaRG (AID 2283474)
Method in brief: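 Human liver HepaRG cells are treated 48 h with test chemicals (100 uM top, half-log dilutions, 0.5% DMSO). APOA5 mRNA induction or loss is measured by qRT-PCR relative to vehicle.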

[6] = read-out: Apoptosis regulator Bcl-2 (Homo sapiens) (UniProt P10415); experiment: LTEA_HepaRG_BCL2: Life Technologies and Expression Analysis (LTEA) Assay for Bcl-2 gene using HepaRG (AID 2283475)
Method in brief: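 HepaRG, plated 48 h then switched to serum-free induction medium; dosed 48 h, 8 conc. (max 100 uM, half-log steps), duplicate, 0.5% DMSO. Lysis in RLT, RNA isolated, TaqMan qRT-PCR for BCL2; ACTB/GAPDH/POLR2A normalisation; bidirectional fit vs DMSO.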

[7] = read-out: Bcl-2 (BID) gene, BID (gene 637); experiment: LTEA_HepaRG_BID: Life Technologies and Expression Analysis (LTEA) Assay for Bcl-2 (BID) gene using HepaRG (AID 2283476)
Method in brief: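 Transcript levels of BID, measured by qRT-PCR and normalized to three housekeeping genes, were fitted bidirectionally against DMSO controls. Cells were HepaRG, dosed 48 h at up to 100 uM.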

[8] = read-out: Caspase-3 (Homo sapiens) (UniProt P42574); experiment: LTEA_HepaRG_CASP3: Life Technologies and Expression Analysis (LTEA) Assay for cysteine-aspartic acid protease (CASP3) using HepaRG (AID 2283477)
Method in brief: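 In HepaRG liver cells dosed for 48 h at up to 100 uM (eight-point, duplicate), CASP3 expression changes are scored by qRT-PCR. Activity is fitted in both directions with 0.5% DMSO as baseline.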

[9] = read-out: Cytochrome P450 (CYP1A2), CYP1A2 (gene 1544); experiment: LTEA_HepaRG_CYP1A2: Life Technologies and Expression Analysis (LTEA) Assay for Cytochrome P450 (CYP1A2) using HepaRG (AID 2283479)
Method in brief: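 Assesses CYP1A2 mRNA in human HepaRG liver cells after 48 h chemical exposure at up to 100 uM. Values come from qRT-PCR with bidirectional curve fitting relative to DMSO.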

[10] = read-out: cysteine-aspartic acid protease (CASP8), CASP8 (gene 841); experiment: LTEA_HepaRG_CASP8: Life Technologies and Expression Analysis (LTEA) Assay for cysteine-aspartic acid protease (CASP8) using HepaRG (AID 2283480)
Method in brief: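 Differentiated HepaRG cells in serum-free induction medium, 48 h exposure, eight-point half-log series from 100 uM in 0.5% DMSO, duplicates. CASP8 mRNA by qRT-PCR, normalized to ACTB, GAPDH, POLR2A; bidirectional fit versus DMSO.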

[11] = read-out: Cytochrome P450 (CYP2B6), CYP2B6 (gene 1555); experiment: LTEA_HepaRG_CYP2B6: Life Technologies and Expression Analysis (LTEA) Assay for Cytochrome P450 (CYP2B6) using HepaRG (AID 2283481)
Method in brief: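 Using 48 h treatment of HepaRG cells in serum-free induction medium, concentrations spanned half-log steps from 100 uM in 0.5% DMSO vehicle. CYP2B6 mRNA induction or loss is scored by qRT-PCR against DMSO.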

[12] = read-out: Cytochrome P450 2C19 (Homo sapiens) (UniProt P33261); experiment: LTEA_HepaRG_CYP2C19: Life Technologies and Expression Analysis (LTEA) Assay for CYP2C19 using HepaRG (AID 2283482)
Method in brief: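 Human HepaRG liver cells received test chemicals for 48 h (highest 100 uM, half-log dilutions in 0.5% DMSO). CYP2C19 mRNA induction or loss is read by multiplexed qRT-PCR and fitted in both directions versus vehicle.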

[13] = read-out: CYP2C8 (gene 1558); experiment: LTEA_HepaRG_CYP2C8: Life Technologies and Expression Analysis (LTEA) Assay for CYP2C8 using HepaRG (AID 2283483)
Method in brief: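 Differentiated HepaRG cells in serum-free induction medium exposed 48 h in duplicate to 8 half-log concentrations from 100 uM in 0.5% DMSO. CYP2C8 mRNA by qRT-PCR normalized to ACTB, GAPDH, POLR2A; bidirectional fit versus DMSO.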

[14] = read-out: CYP2C9 (gene 1559); experiment: LTEA_HepaRG_CYP2C9: Life Technologies and Expression Analysis (LTEA) Assay for CYP2C9 using HepaRG (AID 2283484)
Method in brief: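 Differentiated human HepaRG cells in serum-free induction medium were exposed 48 h to chemicals in 8-point half-log series from 100 uM (0.5% DMSO), in duplicate. CYP2C9 mRNA was measured by qRT-PCR, normalized to ACTB/GAPDH/POLR2A, with bidirectional fitting versus DMSO.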

[15] = read-out: CYP2E1 (gene 1571); experiment: LTEA_HepaRG_CYP2E1: Life Technologies and Expression Analysis (LTEA) Assay for CYP2E1 using HepaRG (AID 2283485)
Method in brief: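 Human liver line HepaRG, plated 48 h, then serum-free induction medium + chemical x 48 h; 8-pt CRC from 100 uM, half-log, 0.5% DMSO, n=2. Readout: CYP2E1 mRNA qRT-PCR vs ACTB/GAPDH/POLR2A; bidirectional fit vs DMSO.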

[16] = read-out: CYP4A11 (gene 1579); experiment: LTEA_HepaRG_CYP4A11: Life Technologies and Expression Analysis (LTEA) Assay for CYP4A11 using HepaRG (AID 2283486)
Method in brief: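 Readout is CYP4A11 mRNA induction or suppression (qRT-PCR, ACTB/GAPDH/POLR2A normalization) in human HepaRG cells after 48 h chemical treatment, concentrations to 100 uM in 0.5% DMSO, fitted bidirectionally against vehicle.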

[17] = read-out: Cytochrome P450 3A4 (Homo sapiens) (UniProt P08684); experiment: LTEA_HepaRG_CYP3A4: Life Technologies and Expression Analysis (LTEA) Assay for CYP3A4 using HepaRG (AID 2283487)
Method in brief: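 In a human hepatic line (HepaRG), duplicate wells were treated 48 h with up to 100 uM chemical in half-log dilutions. Endpoint: CYP3A4 mRNA induction or loss relative to 0.5% DMSO vehicle, by qRT-PCR.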

[18] = read-out: DNA damage-inducible transcript 3 (DDIT3), DDIT3 (gene 1649); experiment: LTEA_HepaRG_DDIT3: Life Technologies and Expression Analysis (LTEA) Assay for DNA damage-inducible transcript 3 (DDIT3) using HepaRG (AID 2283488)
Method in brief: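 HepaRG plated 48 h, switched to serum-free induction medium, dosed 48 h (100 uM top, half-log, 8 pts, 0.5% DMSO, n=2); RNA isolated; DDIT3 by qRT-PCR; bidirectional curve fit vs DMSO.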

Measured: AC50

Caspase-3 (Homo sapiens), sequence (P42574 whole entry, looked up): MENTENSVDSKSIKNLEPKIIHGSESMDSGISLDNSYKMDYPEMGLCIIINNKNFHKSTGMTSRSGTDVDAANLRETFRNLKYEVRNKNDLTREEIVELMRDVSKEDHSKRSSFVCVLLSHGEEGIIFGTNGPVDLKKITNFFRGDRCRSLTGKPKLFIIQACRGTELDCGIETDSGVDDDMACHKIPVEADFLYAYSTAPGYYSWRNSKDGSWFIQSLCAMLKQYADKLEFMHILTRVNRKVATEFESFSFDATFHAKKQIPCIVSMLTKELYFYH
Cytochrome P450 2C19 (Homo sapiens), sequence (P33261 whole entry, looked up): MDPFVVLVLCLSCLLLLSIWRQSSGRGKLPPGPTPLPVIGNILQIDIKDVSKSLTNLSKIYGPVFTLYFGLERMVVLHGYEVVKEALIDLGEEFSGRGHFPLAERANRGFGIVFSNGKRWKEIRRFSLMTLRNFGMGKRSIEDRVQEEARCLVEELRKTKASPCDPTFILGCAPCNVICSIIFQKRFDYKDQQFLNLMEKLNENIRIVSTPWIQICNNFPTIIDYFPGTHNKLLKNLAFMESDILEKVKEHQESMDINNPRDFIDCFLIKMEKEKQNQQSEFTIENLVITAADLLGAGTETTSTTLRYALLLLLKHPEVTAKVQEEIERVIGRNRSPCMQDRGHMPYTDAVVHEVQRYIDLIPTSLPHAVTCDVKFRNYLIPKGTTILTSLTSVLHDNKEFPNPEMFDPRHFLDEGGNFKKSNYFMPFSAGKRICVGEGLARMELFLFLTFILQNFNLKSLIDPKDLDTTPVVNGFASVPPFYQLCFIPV
Apoptosis regulator Bcl-2 (Homo sapiens), sequence (P10415 whole entry, looked up): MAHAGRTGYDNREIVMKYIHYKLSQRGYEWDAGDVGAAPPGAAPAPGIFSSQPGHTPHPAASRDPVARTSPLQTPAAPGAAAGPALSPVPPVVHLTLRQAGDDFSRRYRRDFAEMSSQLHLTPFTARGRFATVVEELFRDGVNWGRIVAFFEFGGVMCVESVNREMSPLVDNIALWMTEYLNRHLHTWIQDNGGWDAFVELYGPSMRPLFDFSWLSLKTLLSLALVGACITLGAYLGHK
Cytochrome P450 3A4 (Homo sapiens), sequence (P08684 whole entry, looked up): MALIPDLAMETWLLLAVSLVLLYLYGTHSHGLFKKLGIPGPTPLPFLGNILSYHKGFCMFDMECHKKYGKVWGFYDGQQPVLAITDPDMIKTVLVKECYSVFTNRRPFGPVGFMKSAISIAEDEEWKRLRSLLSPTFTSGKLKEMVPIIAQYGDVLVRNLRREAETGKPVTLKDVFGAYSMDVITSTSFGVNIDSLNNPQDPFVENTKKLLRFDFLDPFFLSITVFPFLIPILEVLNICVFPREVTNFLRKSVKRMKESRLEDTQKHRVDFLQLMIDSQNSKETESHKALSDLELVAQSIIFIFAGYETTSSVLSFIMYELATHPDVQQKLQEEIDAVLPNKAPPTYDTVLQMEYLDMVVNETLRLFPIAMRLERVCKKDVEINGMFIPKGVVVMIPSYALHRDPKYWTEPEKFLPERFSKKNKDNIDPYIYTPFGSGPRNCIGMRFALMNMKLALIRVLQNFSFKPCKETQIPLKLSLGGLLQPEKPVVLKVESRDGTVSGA

CCCCOC(=O)c1ccccc1C(=O)OCCCC
inactive: all assays above

O=C(Nc1ccccc1)Nc1ccnc(Cl)c1
inactive: [2] | [7] | [10] | [13] | [18]
active: [1] 74.2 µM | [3] 78.2 µM | [4] 25.2 µM | [5] 71.9 µM | [6] 69.8 µM | [8] 69.9 µM | [9] 25.8 µM | [11] 88.4 µM | [12] 79 µM | [14] 75.6 µM | [15] 25.4 µM | [16] 36.6 µM | [17] 70.8 µM

CNC(=O)ON=CC(C)(C)SC
active: [11] 50 µM
inactive: all other assays above

CC(C)C1(C)N=C(c2nc3ccccc3cc2C(=O)O)NC1=O (configuration not stated)
active: [9] 28.7 µM | [11] 6.39 µM | [12] 14.1 µM | [17] 18.8 µM
inactive: all other assays above
